The text below walks through data of PubChem BioAssay (NCATS).

Inconclusive results are not listed. Entries that show only a call come without a potency. Values without a mark were called inactive. The source made the active and inactive calls. Calls follow the shape of the dose curve; as a rule, active = well fitted inhibition curve with a large enough effect; inconclusive = small, poorly fitted or top-dose-only effect; inactive = flat fitted curve, though single readings scatter.
Potency is read from the fitted curve at half-maximal effect.

The experiment in a line: P-glycoprotein substrates identified in KB-8-5-11 adenocarcinoma cell line, qHTS therapeutic library screen (AID 1346987). Also: nearly all actives have a fitted effect of over 65% in size. To be noted: KB-8-5-11 (P-gp overexpressing) viability, CellTiter-Glo, 72 h; series mostly up to 44.5 µM. The method, boiled down: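 KB-8-5-11, a colchicine-selected P-gp-overexpressing KB-3-1 subline, was grown without colchicine for the assay. Cells were seeded at 500 cells/well, dosed in concentration-response and incubated 72 h at 37 degree C, 5% CO2. Viability was read by CellTiter-Glo luminescence.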
On the technique in general: In qHTS, concentration-response curves come from the screen itself.
On to `COc1ccc(NC(=O)c2ccc(-c3ccc(-c4nnc(C)o4)cc3C)cc2)cc1N1CCN(C)CC1`, for which the Potency result was “inactive”.
Same read-out and setting: in the case of `OC[C@H]1O[C@@H](OC/C=C/c2ccc(O)cc2)[C@H](O)[C@@H](O)[C@@H]1O` it was “inactive”; in that of `CC(C)c1c(O)ccc2c1CC[C@H]1C(C)(C)CCC[C@]21C`, “inactive”.
Still for that read-out and setting: the value for `CCCCCCCCCCCCCCCC(=O)OCCC1CCN(CCCN2c3ccccc3Sc3ccc(S(=O)(=O)N(C)C)cc32)CC1` was “inactive”.
Same read-out and setting: in the case of `CCC1C(=O)N(C)c2cnc(Nc3ccc(C(=O)NC4CCN(C)CC4)cc3OC)nc2N1C1CCCC1` (centres undefined) it was 0.231 µM (active); in that of `O=C(Nc1ccc2[nH]nc(-c3ccncc3)c2c1)[C@@H]1CCN(CC(=O)N2CCN(c3ccc(-c4ncccn4)cc3)CC2)C1`, “inactive”; in that of `NC(=O)N1CCC(CC(=O)N2CCC(C3c4ncc(Br)cc4CCc4cc(Cl)cc(Br)c43)CC2)CC1` (centres undefined), 18.4 µM (active).
Consider `N#Cc1ccc(-c2ccc(S(=O)(=O)Nc3cccc(N)n3)cc2)cc1`, for which the Potency result is “inactive”.
Still for that read-out and setting: in the case of `C[C@]12CC[C@@H]3c4ccc(OS(=O)(=O)O)cc4CC[C@H]3[C@@H]1CCC2=O` it was “inactive”.
Still for that read-out and setting: in the case of `COc1ccc(C#Cc2ccc(C(=O)N3CCC[C@@H](O)C3)c(F)c2)cc1` it was “inactive”.
Still for that read-out and setting: in the case of `C=C1C(=O)OC[C@@H]1C/C=C(\C)CC1CC(C)C(=O)O1` (some centres undefined) it was “inactive”; in that of `Cc1cc(C)nc(SCC(=O)Nc2ncc(Cc3cccc4ccccc34)s2)n1`, “inactive”.
Turning to `CC(=O)OCC(=O)[C@@]1(O)[C@H](C)C[C@H]2[C@@H]3C[C@H](F)C4=CC(=O)C=C[C@]4(C)[C@H]3[C@@H](O)C[C@@]21C`, the Potency result is “inactive”.
For `CC(=O)OC1CC(C)(C(=O)O)CC2C3=CC(=O)C4C5(C)CCC(OC6OC(C(=O)O)C(O)C(O)C6OC6OC(C(=O)O)C(O)C(O)C6O)C(C)(C)C5CCC4(C)C3(C)CCC12C` (centres undefined), the activity change, negative = cytotoxicity was 0.92% [at 9.29 µM].
Take `CC(=O)O[C@@H]1[C@@H](OC(C)=O)[C@H](C)O[C@@H](O[C@H]2[C@@H]3C=CO[C@@H](O[C@@H]4O[C@H](CO)[C@@H](O)[C@H](O)[C@H]4O)[C@@H]3[C@@]3(CO)O[C@@H]23)[C@@H]1OC(=O)/C=C/c1ccccc1`: the Potency entry is “inactive”.
For `CC(=O)O[C@H]1C[C@@](O)(C(C)C)[C@@H]2[C@@H](OC(=O)c3ccc(O)cc3)CC(C)=CC[C@@]12C`, the Potency entry was “inactive”.
Still for that read-out and setting: the value for `CC(=O)O[C@H]1[C@@]2(O)C[C@H](C)[C@H](OC(=O)c3ccccc3)[C@@H]2[C@@H](OC(=O)CO)[C@]2(OC(C)=O)C[C@H]3C(=O)C(C)(C)C[C@@H]3[C@@]1(C)[C@H]2OC(C)=O` was “inactive”; that for `C=C1C(=O)O[C@@H]2C=C(COC(C)=O)CC/C=C(\CO)CC[C@@H]12` was “inactive”.
As to `CCOC(=O)N1CCC(N2CCC[C@@H](NC(=O)c3ccccc3C)C2)CC1`, the Potency entry is “inactive”.
On the same count and under the same terms, in the case of `CC(=O)OC1C(OC(=O)c2ccccc2)C2C(C)(C)CCC(OC(C)=O)C2(C)C23CCC(C)(C2)C(=O)CC13` (centres undefined) it was “inactive”; in that of `Nc1nc2c(ncn2C2OC3COP(=O)(O)OC3C2O)c(=O)[nH]1` (centres undefined), “inactive”.
The same measure, in the same setting: the value for `COc1ccccc1N1CCN(CC(C(=O)NC(C)(C)C)c2ccccc2)CC1` (centres undefined) was “inactive”; that for `CCC(C)CC(=O)OC1C(=O)C(CO)=CC(O)C1C(C)C` (centres undefined) was 7.31 µM (active); that for `CN=C(NC)NCc1ccccc1` was “inactive”.
Still for that read-out and setting: in the case of `C=C1C(=O)O[C@@H]2[C@H]3C(C)=CC(=O)C3=C(C)[C@@H](OC(=O)/C(C)=C\C)[C@H](O)[C@@H]12` it was “inactive”; in that of `C/C=C(\C)C(=O)O[C@H]1C[C@](C)(O)[C@H]2CC=C(C)[C@H]2[C@@H]2OC(=O)[C@H](C)[C@H]21`, “inactive”.
For the molecule `COc1c2c(c(C)c3c1C(=O)OC3)O[C@@]1(C)C[C@@H](OC(C)=O)[C@]34O[C@](OC)(CC[C@]3(C)[C@H]1C2)OC4(C)C`, the Potency entry was “inactive”.
As to `CCCCCCCCCCCCCCCCCC(=O)[O][Al]`, the Potency entry was “inactive”.
Still for that read-out and setting: in the case of `CC(=O)OC1CC2(C)C(CCC(C)C23Cc2c(O)cc(CO)c(C=O)c2O3)C(C)(C)C1O` (centres undefined) it was “inactive”; in that of `C[C@H]1[C@H](/C=C/c2ccc(-c3ccccc3C#N)cn2)[C@@H]2[C@@H](C)OC(=O)[C@@H]2C[C@@H]1C`, 16.4 µM (active).
The same measure, in the same setting: in the case of `O=S(=O)(NCc1cccc2ccccc12)c1cc(Cl)c(Oc2cccc(N3CCNCC3)c2)s1` it was 16.4 µM (active); in that of `C/C(=C/CO)CCC1C(C)CCC2C(C)(C)CCCC12C` (centres undefined), “inactive”.
Turning to `Cc1ccc(N2CCN(CCC3NC(=O)c4ccccc43)CC2)cc1C` (centres undefined), the Potency result was “inactive”.
The same measure, in the same setting: in the case of `Cc1c(O)cc2c(c1C)O[C@](C)(CCC[C@H](C)CCC[C@H](C)CCCC(C)C)CC2` it was “inactive”.
